The record followed here is PubChem BioAssay AID758 (NMMLSC, 2007).

Hit rate of the full screen: of about 190,000 compounds, about 110 (0.058%) were called active. Not shown: some 2% with an inconclusive outcome. Only a selection was taken, and actives are over-represented in it overall. Values without a mark were called inactive.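 How the source made its calls: active means fluorescent GTP binding to Rab7 beads changed by at least 20 points from the 100% baseline, either direction, mostly lower; inconclusive means compound itself probably fluorescent, or too few beads counted; inactive means the rest.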

This experiment relates to Rab7 GTPase wild type (dog), Bodipy-FL-GTP binding. The experiment in a line: wildtype dog Rab7 nucleotide binding alteration – biochemical, multiplex bead flow cytometry, primary screen (AID 758).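 Further: median green fluorescence of bound Bodipy-FL-GTP per Rab7 bead population.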 Conditions: GST-Rab7 beads, fluorescent GTP binding, at 10 µM, actives lie on both sides, untreated = 100%, excess cold GTP = 0%. A general note: Flow cytometry measures light scatter and fluorescence of single cells or particles in a stream.
As to `C=CCN(Cc1nc(-c2cc(OC)c3c(c2)OCO3)oc1C)C1CCS(=O)(=O)C1` (stereo unspecified), the GTP binding activity (percent of control) was 92%.
The same measure for `NS(=O)(=O)c1ccc(NC(=S)Nc2ccc(Br)c(Cl)c2)cc1`: 103%.
The same measure for `NNC(=O)C1CC(O)CN1S(=O)(=O)c1ccc(Cl)cc1` (stereo unspecified): 96%.
Regarding `NS(=O)(=O)c1cccc(NC(=O)COC(=O)/C=C/c2ccco2)c1`, the GTP binding activity (percent of control) was 94%.
The same measure for `CC(CC(=O)Nc1ccccc1)n1ccnc1` (stereo unspecified): 96%; for `CC1(C)C2CC=C(/C=N/NC(=O)C3CC3)C1C2` (stereo unspecified): 105%.
Turning to `Cc1c(C(=O)O)nnn1-c1nonc1N`, the GTP binding activity (percent of control) is 97%.
Turning to `CCOC(=O)/C(C#N)=C/c1cn(CCC(=O)O)nc1-c1ccc(Br)cc1`, the GTP binding activity (percent of control) was 102%.
Regarding `O=C(CN1CCCC1)N1CCN(c2ccccc2)CC1`, the GTP binding activity (percent of control) is 99%.
As for `COc1ccc2c(c1)CCC/C2=N\OC(=O)c1ccccc1F`, the GTP binding activity (percent of control) was 105%.
The same measure for `COc1cc2[nH]c(=O)n(Cc3ccc(C(=O)NC4CCN(Cc5ccccc5)CC4)cc3)c(=O)c2cc1OC`: 104%; for `CC(=O)c1c(C)[nH]c(C(=O)OCC(=O)NCCC(C)C)c1C`: 95%.
The value for `OCCNCc1cccc(OCc2ccccc2Cl)c1` was 97%; that for `CCOCCCNCc1cc(Br)ccc1OCC` was 95%.
For the molecule `NC(=O)c1ccccc1NC(=O)c1ccccc1F`, the GTP binding activity (percent of control) is 99%.
Take `COc1ccc(-c2nc(CN3CCN(c4ncccn4)CC3)c(C)o2)cc1C`: the GTP binding activity (percent of control) was 95%.
With `CN1CCN(S(=O)(=O)c2cccc(C(=O)O)c2)CC1`, the GTP binding activity (percent of control) is 98%.
On to `Cc1cc(C)c(S(=O)(=O)N2CCOCC2)cc1C`, for which the GTP binding activity (percent of control) was 101%.
The same measure for `O=C(c1cccc(S(=O)(=O)N2CCCC2)c1)N(Cc1ccco1)C1CCS(=O)(=O)C1` (stereo unspecified): 97%; for `COc1ccc(-c2nn(-c3ccccc3)cc2/C=C\C(=O)N2CCOCC2)cc1[N+](=O)[O-]`: 93%.
The value for `CN(C)S(=O)(=O)c1cccc(NC(=S)NCc2ccc3c(c2)OCO3)c1` was 104%.
The value for `CCOC(=O)CNC(=O)CSc1ccc2nnc(-c3cccnc3)n2n1` was 96%.
For `CN(CC(=O)Nc1ccccc1F)CC(=O)Nc1ccccc1Br`, the GTP binding activity (percent of control) was 105%.
The same measure for `COc1ccc(NC(=O)c2c(SC)nsc2SC)cc1`: 103%; for `Cc1ccc(Nc2c(F)c(F)c(F)c(F)c2C(=O)O)c(C)c1`: 121% [activator] (active); for `CCc1nc2ccccc2c(C(=O)OC2CCCCC2=O)c1C` (stereo unspecified): 99%.
As for `CN(CCc1cnn(C)c1)Cc1cn(C)nc1-c1ccccc1F`, the GTP binding activity (percent of control) was 100%.
Consider `CN1CCN(CCC(=O)N/N=C/C=C2\N(C)c3ccccc3C2(C)C)CC1`, for which the GTP binding activity (percent of control) is 98%.
As for `C/C(CC(=O)N1CCN(C=O)CC1)=N\NC(=O)c1ccc(Br)cc1`, the GTP binding activity (percent of control) is 102%.
The same measure for `Cc1nc2sc3c(c2c(=O)n1NC(=O)CCl)CCCC3`: 90%; for `COCCN(CCOC)S(=O)(=O)c1ccc(C(=O)Nc2nc3c(s2)CCc2ccccc2-3)cc1`: 99%; for `CCN(Cc1ccccc1)S(=O)(=O)c1cc(C(=O)O)ccc1OC`: 107%.
The same measure for `Cc1ccc(C2NC(C(=O)O)CS2)cc1` (stereo unspecified): 103%; for `O=C(Nc1ccccc1F)c1ccccc1-c1ccccc1`: 74% (active); for `Cc1ccccc1OCCC(=O)OCC(=O)NC(C)c1ccccc1` (stereo unspecified): 95%.
The same measure for `Fc1cccc(CSc2nnc3ccc(-c4ccncc4)nn23)c1`: 94%.
For `O=C(COC(=O)c1ccccn1)Nc1cccc2ccccc12`, the GTP binding activity (percent of control) was 108%.
The same measure for `COCCCNc1nc2c(-c3cccc(C(F)(F)F)c3)nnn2c2ccccc12`: 105%.
Turning to `C[C@H](NC(=O)c1ccccc1Cl)C(=O)OCCOc1cccc(Cl)c1`, the GTP binding activity (percent of control) was 94%.
Regarding `O=C(C1CCCO1)N(c1ccc(F)cc1)C1C=CS(=O)(=O)C1` (stereo unspecified), the GTP binding activity (percent of control) was 103%.
For the molecule `OCCC1CN(Cc2cnc(-c3ccccc3)s2)CCN1CCc1ccccc1` (stereo unspecified), the GTP binding activity (percent of control) is 106%.
The same measure for `O=C(CCNC(=O)c1ccc([N+](=O)[O-])cc1)Nc1ccccc1N1CCOCC1`: 96%; for `Cc1ccc(CN2CCN(Cc3ccccc3-c3ccco3)CC2CCO)o1` (stereo unspecified): 104%.
The same measure for `CCCCn1c(N)c(N2CCOCC2)c(=O)n(CC(=O)NCCc2ccccc2)c1=O`: 105%.
The value for `O=[N+]([O-])c1ccc2[nH]c3c(c2c1)CCCC3O` (stereo unspecified) was 103%; that for `CCN(CC)S(=O)(=O)c1ccc(NC(=O)c2cccnc2Cl)c(NC(=O)c2cccnc2Cl)c1` was 91%; that for `Cc1cc(=O)n2[nH]c(-c3sccc3-n3c(C)ccc3C)cc2n1` was 91%.
`c1ccc(Cc2cc[n+](Cc3ccccc3)cc2)cc1`: the GTP binding activity (percent of control) is 106%.
Consider `CCN(CC)CCCSc1nc2ccccc2s1`, for which the GTP binding activity (percent of control) is 104%.
The same measure for `CCN(CC(=O)Nc1ccc(Cl)c(S(=O)(=O)N(C)C)c1)Cc1nc2ccccc2c(=O)[nH]1`: 105%.
Consider `COc1ccc(/C=N/S(=O)(=O)c2ccccc2)cc1OC`, for which the GTP binding activity (percent of control) is 97%.
